Experimental data taken from PubChem BioAssay AID1159580 (chemical genetic matrix, 2015).
“And” between values parts separate entries of the source, which are not always exact repeats. Equal entries are not always repeated. The campaign covered roughly 5,500 compounds. About 2,000 (36%) were called active. About 18% were inconclusive and are not listed. Cut-off read from the data, not from the text of the source: active = normalized growth mostly below about 0.91 (no sharp cut-off); inconclusive = no clear call, values can overlap the other calls; inactive = mostly above about 0.92. This is one part of the list.

Assay: chemical genetic growth profiling, strain panel (AID 1159580);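 note: tested at 20 µM; growth read once vehicle control cultures reached saturation at 30 °C; 1 = growth at the plate median or of vehicle wells; lower values mean less growth of the strain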
Conditions: S. cerevisiae deletion strains, growth OD

Measured: normalized growth

O=C(O)c1ccc(S(=O)(=O)N(Cl)Cl)cc1
inactive: locus YAL013W, strain DEP1, active compounds read low 1 | locus YAL021C, strain ccr4, active compounds read low 1 | locus YAL026C, strain drs2, active compounds read low 0.962 | locus YAL030W, strain snc1, active compounds read low 0.994 | locus YBL061C, strain skt5, active compounds read low 0.975 | locus YBR009C, strain hhf1, active compounds read low 0.925 | locus YBR021W, strain FUR4, active compounds read low 0.987 | locus YBR023C, strain chs3, active compounds read low 1 | locus YBR171W, strain sec66, active compounds read low 0.969 | locus YBR229C, strain ROT2, active compounds read low 1 | locus YBR231C, strain swc5, active compounds read low 0.995 | locus YBR279W, strain paf1, active compounds read low 0.992 | locus YCL011C, strain gbp2, active compounds read low 0.977 | locus YCL016C, strain dcc1, active compounds read low 1 | locus YCL029C, strain bik1, active compounds read low 1.01 | locus YCL061C, strain MRC1, active compounds read low 0.933 | locus YCL069W, strain vba3, active compounds read low 0.988 | locus YCR088W, strain abp1, active compounds read low 0.998 | locus YDL005C, strain med2, active compounds read low 0.996 | locus YDL035C, strain GPR1, active compounds read low 0.989 | locus YDL040C, strain nat1, active compounds read low 0.992 | locus YDL074C, strain BRE1, active compounds read low 0.98 | locus YDL101C, strain DUN1, active compounds read low 1 | locus YDL185W, strain tfp1, active compounds read low 1.01 | locus YDL192W, strain arf1, active compounds read low 1.03 | locus YDR001C, strain nth1, active compounds read low 0.978 | locus YDR069C, strain doa4, active compounds read low 1.02 | locus YDR101C, strain arx1, active compounds read low 1.02 | locus YDR137W, strain rgp1, active compounds read low 1.01 | locus YDR150W, strain NUM1, active compounds read low 1 | locus YDR159W, strain sac3, active compounds read low 0.98 | locus YDR162C, strain NBP2, active compounds read low 1 | locus YDR195W, strain ref2 0.996 | locus YDR297W, strain sur2, active compounds read low 0.988 | locus YDR318W, strain mcm21, active compounds read low 1.01 | locus YDR334W, strain swr1, active compounds read low 0.97 | locus YDR335W, strain msn5, active compounds read low 0.987 | locus YDR388W, active compounds read low 1.02 | locus YDR392W, strain spt3, active compounds read low 0.939 | locus YDR502C, strain sam2, active compounds read low 1.04 | locus YEL003W, strain gim4, active compounds read low 0.964 | locus YEL037C, strain rad23, active compounds read low 0.962 | locus YEL061C, strain CIN8 (second series), active compounds read low 0.975 | locus YEL061C, strain CIN8, active compounds read low 1 | locus YER015W, strain faa2, active compounds read low 1 | locus YER016W, strain bim1, active compounds read low 0.997 | locus YER110C, active compounds read low 1.03 | locus YER111C, strain swi4, active compounds read low 0.982 | locus YER155C, strain BEM2 (second series), active compounds read low 0.979 | locus YER155C, strain BEM2, active compounds read low 0.992 | locus YER167W, strain BCK2, active compounds read low 1 | locus YFR010W, strain ubp6, active compounds read low 0.959 | locus YGL078C, strain dbp3, active compounds read low 1.03 | locus YGL086W, strain mad1, active compounds read low 0.991 | locus YGL167C, strain pmr1, active compounds read low 0.973 | locus YGL173C, strain kem1, active compounds read low 0.982 | locus YGL227W, strain vid30, active compounds read low 0.996 | locus YGL240W, strain doc1, active compounds read low 1.02 | locus YGL248W, strain PDE1, active compounds read low 1 | locus YGL253W, strain hxk2, active compounds read low 0.999 | locus YGR078C, strain PAC10, active compounds read low 0.998 | locus YGR135W, strain pre9, active compounds read low 1.01 | locus YGR252W, strain gcn5, active compounds read low 0.971 | locus YHR013C, strain ard1, active compounds read low 1.01 | locus YHR027C, strain rpn1, active compounds read low 0.993 | locus YHR030C, strain SLT2, active compounds read low 0.999 and 0.973 | locus YHR079C, strain IRE1 (second series), active compounds read low 1.02 | locus YHR079C, strain IRE1, active compounds read low 0.973 | locus YHR094C, strain hxt1, active compounds read low 1.03 | locus YHR129C, strain ARP1, active compounds read low 0.996 | locus YHR142W, strain chs7, active compounds read low 0.971 | locus YHR200W, strain rpn10, active compounds read low 1.03 | locus YIL066C, strain RNR3, active compounds read low 1 | locus YIL073C, strain SPO22, active compounds read low 1.03 | locus YIL125W, strain kgd1, active compounds read low 1.01 | locus YIR030C, strain dcg1, active compounds read low 1.03 | locus YJL092W, strain hpr5, active compounds read low 0.987 | locus YJL095W, strain BCK1 (second series), active compounds read low 0.991 | locus YJL095W, strain BCK1, active compounds read low 1 and 0.969 | locus YJL115W, strain asf1, active compounds read low 0.969 | locus YJL129C, strain trk1, active compounds read low 0.996 | locus YJL134W, strain LCB3, active compounds read low 1 | locus YJL154C, strain vps35, active compounds read low 0.985 | locus YJL164C, strain tpk1, active compounds read low 0.954 | locus YJL166W, strain qcr8, active compounds read low 1.01 | locus YJL168C, strain set2, active compounds read low 1.02 | locus YJL187C, strain SWE1 (second series), active compounds read low 0.998 | locus YJL187C, strain SWE1, active compounds read low 0.994 | locus YJR043C, strain POL32, active compounds read low 0.982
